Reference: PubChem BioAssay (Tox21)
A number with no mark means an inactive call. Inconclusive results are not listed. Entries that show only a call come without a potency. The source made the active and inactive calls. Calls follow the shape of the dose curve; as a rule, active = well fitted curve in the direction sought with a large enough effect in the repeat runs; inconclusive = weak or mixed curves; inactive = no such curve, though single readings can be large; an effect the other way counts as inactive or inconclusive.

Tests used:
[1] = A CellTox Green Cytotoxicity Assay to monitor cytotoxicity in HEK293 cells - 32 hour (AID 1224881); also: nearly all actives have a fitted effect of over 40% in size; also: potency is read from the fitted curve at half-maximal effect
Outline: (§1)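 HEK293 cells, 600/well, were preincubated 5 hours and then exposed to compounds at 37 C for up to 40 hours. A cell-impermeant cyanine dye staining dead-cell DNA was read by fluorescence at 0, 8, 16, 24, 32 and 40 h time points.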

[2] = A CellTox Green Cytotoxicity Assay to monitor cytotoxicity in HepG2 cells - 0 hour (AID 1224882); also: nearly all actives have a fitted effect of over 35% in size
Outline: (§2)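 HepG2 cells, 600/well, preincubated 5 h with CellTox Green dye, then exposed to Tox21 compounds in DMSO at 37 C for up to 40 h. Dead-cell DNA fluorescence read at the indicated time point.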

[3] = A CellTox Green Cytotoxicity Assay to monitor cytotoxicity in HEK293 cells - 8 hour (AID 1224884); also: nearly all actives have a fitted effect of over 35% in size; also: potency is read from the fitted curve at half-maximal effect
Outline: as §1

[4] = qHTS RealTime-Glo MT Cell Viability Assay in HepG2 cells - 16 hour (AID 1224885); also: nearly all actives have a fitted effect of over 50% in size; also: potency is read from the fitted curve at half-maximal effect
Outline: (§3)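 Luminescence read-out: viable HepG2 cells reduce a prosubstrate to a NanoLuc substrate, giving a signal proportional to live cell number. Reads taken at 0, 8, 16, 24, 32 and 40 h of compound exposure at 37 C.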

[5] = qHTS RealTime-Glo MT Cell Viability Assay in HEK293 cells - 24 hour (AID 1224886); also: nearly all actives have a fitted effect of over 50% in size; also: potency is read from the fitted curve at half-maximal effect; as to activity change, negative = cytotoxicity: top concentration of the series differs between compounds
Outline: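 Nonlytic real-time viability readout: viable cells convert prosubstrate to NanoLuc substrate, giving luminescence proportional to live cell number. HEK293, 600 cells/well, compound added after 5 h, continuous culture at 37 C.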

[6] = qHTS RealTime-Glo MT Cell Viability Assay in HEK293 cells - 8 hour (AID 1224887); also: nearly all actives have a fitted effect of over 50% in size; also: potency is read from the fitted curve at half-maximal effect; as to activity change, negative = cytotoxicity: top concentration of the series differs between compounds
Outline: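 600 cells/well were plated with the nonlytic NanoLuc/prosubstrate reagent, pre-incubated 5 h, then given 23 nL of compound in DMSO. Incubation at 37 C for 40 h, with luminescence from viable-cell-reduced substrate read repeatedly from 0 h.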

[7] = A CellTox Green Cytotoxicity Assay to monitor cytotoxicity in HEK293 cells - 16 hour (AID 1224888); also: nearly all actives have a fitted effect of over 35% in size; also: potency is read from the fitted curve at half-maximal effect
Outline: as §1

[8] = qHTS RealTime-Glo MT Cell Viability Assay in HepG2 cells - 0 hour (AID 1224889); also: nearly all actives have a fitted effect of over 50% in size
Outline: as §3

[9] = A CellTox Green Cytotoxicity Assay to monitor cytotoxicity in HepG2 cells - 32 hour (AID 1224883); also: nearly all actives have a fitted effect of over 50% in size; also: potency is read from the fitted curve at half-maximal effect
Outline: as §2

[10] = A CellTox Green Cytotoxicity Assay to monitor cytotoxicity in HepG2 cells - 8 hour (AID 1224890); also: nearly all actives have a fitted effect of over 45% in size; also: potency is read from the fitted curve at half-maximal effect
Outline: as §2

Structure (SMILES) | Potency [1] | Potency [2] | Potency [3] | Potency [4] | Potency [5] | Potency [6] | Potency [7] | Potency [8] | Potency [9] | Potency [10] | activity change, negative = cytotoxicity [8]
c1ccc2nc(N3CCNCC3)ccc2c1 | inactive | inactive | inactive | inactive | inactive | inactive | inactive | inactive | – | – | –
COP(=O)(OC)O/C(=C\Cl)c1cc(Cl)c(Cl)cc1Cl | inactive | inactive | inactive | – | inactive | inactive | inactive | – | – | – | –
ClC1=C(Cl)[C@]2(Cl)[C@@H]3[C@H]4C[C@H]([C@@H]5O[C@H]45)[C@@H]3[C@@]1(Cl)C2(Cl)Cl | inactive | – | inactive | inactive | inactive | inactive | inactive | inactive | inactive | inactive | –
N#Cc1c[nH]cc1-c1cccc2c1OC(F)(F)O2 | inactive | inactive | inactive | inactive | – | – | inactive | inactive | – | inactive | –
COc1ccc2c(c1OC)C(=O)O[C@@H]2[C@H]1c2cc3c(cc2CCN1C)OCO3 | inactive | – | inactive | inactive | inactive | inactive | inactive | inactive | inactive | inactive | –
C#CC1(O)CCCCC1 | inactive | inactive | inactive | inactive | inactive | inactive | inactive | inactive | – | – | –
CC1(C)[C@H](/C=C2\CCSC2=O)[C@@H]1C(=O)OCc1coc(Cc2ccccc2)c1 | inactive | inactive | – | – | – | 38.9 µM (active) | inactive | inactive | inactive | inactive | –
CCCCCON=O | inactive | – | inactive | inactive | inactive | inactive | inactive | inactive | inactive | inactive | –
C=CC(=O)[O][Sn]([CH2]CCC)([CH2]CCC)[CH2]CCC | 3.47 µM (active) | – | 21.9 µM (active) | 0.549 µM (active) | 0.436 µM (active) | 0.871 µM (active) | 24.5 µM (active) | inactive | 0.692 µM (active) | 0.977 µM (active) | –
CNN | inactive | – | inactive | inactive | inactive | inactive | inactive | inactive | inactive | inactive | –
CCO/N=C(\CC)C1=C(O)CC(c2c(C)cc(C)cc2C)CC1=O (stereo unspecified) | inactive | inactive | inactive | inactive | – | – | inactive | – | – | – | –
CC(Cl)CCl (stereo unspecified) | inactive | – | inactive | inactive | inactive | inactive | inactive | inactive | inactive | inactive | –
S=C=NCCc1ccccc1 | 49.1 µM (active) | inactive | – | inactive | 49.1 µM (active) | – | inactive | inactive | – | – | –
CCCCN(CCCC)C(=S)S | inactive | inactive | inactive | inactive | inactive | inactive | inactive | inactive | – | inactive | –
Nc1nc(N)c(N)c(N)n1 | 49.2 µM (active) | – | 49.2 µM (active) | inactive | inactive | inactive | 55.2 µM (active) | inactive | 55.2 µM (active) | 49.2 µM (active) | –
ClC(Cl)C(Cl)(Cl)Cl | inactive | – | inactive | inactive | inactive | inactive | inactive | inactive | inactive | inactive | –
CCC1(CC)C(=O)N=C(O)NC1=O | inactive | – | inactive | inactive | inactive | inactive | inactive | inactive | inactive | inactive | –
CCC[CH2][Sn]([CH2]CCC)([CH2]CCC)[O][Sn]([CH2]CCC)([CH2]CCC)[CH2]CCC | 0.339 µM (active) | – | 2.14 µM (active) | 0.676 µM (active) | 0.191 µM (active) | 0.269 µM (active) | 1.7 µM (active) | – | 0.537 µM (active) | 0.676 µM (active) | 23.4% [at 6.97 µM]
Nc1ccc(Cl)cc1C(=O)c1ccccc1F | inactive | inactive | inactive | inactive | inactive | inactive | inactive | inactive | – | inactive | –
O=[N+]([O-])c1ccc(CCl)cc1 | inactive | – | inactive | inactive | inactive | inactive | inactive | inactive | inactive | inactive | –
O=C(O)CCCCCCNC1c2ccccc2CCc2ccccc21 | inactive | – | inactive | inactive | inactive | inactive | inactive | inactive | inactive | inactive | –
[Cl-].[Cl-].[Cl-].[Yb+3] | inactive | – | inactive | inactive | inactive | inactive | inactive | inactive | inactive | inactive | –
CCN(CC)CCc1c[nH]c2ccccc12 | inactive | – | inactive | inactive | inactive | inactive | inactive | inactive | inactive | inactive | –
